# Reference: PubChem BioAssay (Tox21)
# Several values for one entry are separate records, joined by “and”; a condition that tells them apart may be missing. Identical values can stand only once. Records with an inconclusive call do not appear. Where a call stands in place of a potency, no number is given. Where a structure was tested more than once in an assay, its records may differ in their call. Activity calls are given as the source filed them. The call rests on the fitted dose curve; in most records, active means well fitted activation curve with a large enough effect in the repeat runs; inconclusive means weak or mixed curves; inactive means flat fitted curve, though single readings scatter.
# Test: A CellTox Green Cytotoxicity Assay to monitor cytotoxicity in HEK293 cells - 32 hour (AID 1224881); further: nearly all actives have a fitted effect of over 40% in size
# Details: CellTox Green fluorescence; series mostly up to 76.8 µM
# From the text: National Center for Advancing Translational Sciences [NCATS]
# NIH Chemical Genomics Center [NCGC]
# U.S. Environmental Protection Agency [EPA]
# National Institutes of Environmental Health Sciences [NIEHS]
# National Toxicology Program [NTP]
# Cell-based models are critical for drug discovery. Determining the natural cytotoxic effects resulting from test compounds is an essential research activity. A CellTox Green Cytotoxicity Assay to monitor cytotoxicity in real time of continues cell culture during 40 hours of the compound treatment was used to screen Tox21 10K library compounds in Hek293 cells. CellTox Green Cytotoxicity Assay is a nonlytic, homogeneous, biofluorescent method to measure cytotoxicity in cell culture after experimental manipulation. The assay system uses a proprietary asymmetric cyanine dye that is excluded from viable cells but preferentially stains the dead cell's DNA. […] Viable cells produce no appreciable increases in fluorescence. Therefore, the fluorescence signal produced by the binding interaction with dead cell DNA is proportional to cytotoxicity.
# The mixture of Hek293 cell suspension and reagents were dispensed at 600cells/6 ul/well in 1536-well tissue culture treated black solid bottom plates using a Multidrop dispenser. After the assay plates were incubated at a 37 C/5% CO2 incubator for 5 hours, 23 nL of compounds dissolved in DMSO, positive and negative controls was transferred to the assay plate by a pintool work station. The plates were incubated at 37 C for 40 hours. The fluorescence intensity were measured at 0h, 8h, 16h, 24h, 32h and 40h time points using ViewLux plate reader during compound treatment.
# Potency means the concentration at half of the fitted maximal effect.
row,SMILES,Potency
1,ClCc1ccccn1,inactive
2,CCOP(=S)(OCC)OP(=S)(OCC)OCC,inactive
3,Oc1ccc(Cl)cc1Cc1ccccc1,12.3 µM (active) and 22.1 µM (active) and 21.3 µM (active)
4,CCC(=O)Nc1ccc(Cl)c(Cl)c1,inactive
5,CC(C)=CC1C(C(=O)OCN2C(=O)C3=C(CCCC3)C2=O)C1(C)C (stereo not given),inactive
6,Nc1ccc([N+](=O)[O-])cc1N,inactive
7,CCCCCCCCCc1ccc(O)cc1,inactive
8,ClC(Cl)(Cl)c1ccccc1,inactive
9,CCOP(=O)(OCC)OCC,inactive
10,CC(C)(c1ccccc1)c1ccc(O)cc1,27.3 µM (active) and 24.5 µM (active)
11,N#Cc1cccnc1,inactive
12,Oc1ccc(Cl)cc1Cl,inactive
13,NC(=O)CN1CCCC1=O,inactive
14,Clc1ccc(C(Cl)(Cl)Cl)cc1,inactive
15,CC[n+]1c(-c2ccccc2)c2cc(N)ccc2c2ccc(N)cc21,inactive
16,CC(C)COC(=O)c1ccccc1C(=O)OCC(C)C,inactive
17,CC1=C(C(=O)Nc2ccccc2)SCCO1,inactive
18,CN(C)c1nc(=O)n(C2CCCCC2)c(=O)n1C,inactive
19,O=[N+]([O-])/N=C1\NCCN1Cc1ccc(Cl)nc1,inactive
20,C[N+](C)(C)C,inactive

row,SMILES,Potency
1,CCCCCCCCCCCCCl,inactive and 19.5 µM (active)
2,CCC[CH2][Sn]([Cl])([Cl])[CH2]CCC,442 nM (active) and 1.38 µM (active)
3,COP(=S)(OC)Oc1ccc(S(=O)(=O)N(C)C)cc1,inactive
4,CCC1(c2ccc(N)cc2)CCC(=O)NC1=O (stereo not given),inactive
5,Cc1ccc(N=CN(C)C=Nc2ccc(C)cc2C)c(C)c1,inactive
6,CCNCC,inactive
7,CC(C)Nc1ccc(Nc2ccccc2)cc1,48.8 µM (active) and 49 µM (active)
8,CN(C)c1ccccc1,inactive
9,[CH3][Sn]([Cl])([Cl])[Cl],inactive
10,c1ccc(C2CO2)cc1 (stereo not given),inactive
11,N#Cc1c(Cl)c(Cl)c(Cl)c(C#N)c1Cl,7.61 µM (active) and 6.16 µM (active)
12,CC(C)(O)C#N,inactive
13,O=C1CCCO1,inactive
14,O=C(O)CF,inactive
15,COP(=O)(NC(C)=O)SC (stereo not given),inactive
16,O=NN(c1ccccc1)c1ccccc1,inactive
17,C=CC(=O)OCC(CC)(COC(=O)C=C)COC(=O)C=C,5.64 µM (active) and 11 µM (active)
18,CC(C)CON=O,inactive
19,CCCCCCCC[N+](C)(CCCCCCCC)CCCCCCCC,17.3 µM (active) and 27.6 µM (active) and 11 µM (active)
20,Cc1ccc([N+](=O)[O-])cc1,inactive
